# Screens deposited in PubChem BioAssay by National Center for Advancing Translational Sciences (NCATS).
# Vaccinia mCherry: inhibitors of vaccinia virus infection (mCherry reporter signal). Vaccinia virus mCherry reporter infection, fluorescence. Potency, µM (highest dose often 36.5 µM), without a hit: top-dose activity change, negative = inhibition, most hits filed as inhibitors. 310,000 compounds, 0.63% hits; calls by dose curve; tested in A549 cells; note: potency is the fitted concentration of half-maximal effect; nearly all actives have a fitted effect of over 35% in size
# FMDV inh: antivirals against foot and mouth disease virus; FMDV antiviral cell-based qHTS; AID 1159524; 410,000 compounds, 1.2% hits; Potency, µM (highest dose often 57.9 µM), without a hit: at the highest dose activity change, negative = inhibition, hits mostly inhibitors; calls by dose curve; tested in HEK293T cells; note: read-out not given here; potency is the fitted concentration of half-maximal effect; nearly all actives have a fitted effect of over 45% in size
# HCMV inh: inhibitors of human cytomegalovirus; HFF cells, HCMV-luciferase reporter, 72 h; active compounds read low; activity change, negative = inhibition, % at 57.5 µM; 410,000 compounds, 4.5% hits; AID 1259415; in the data active = activity change below about -60%; inconclusive = no clear call, values can overlap the other calls; inactive = above about -39%
#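 Luciferase read-out from HCMV-luciferase-infected HFFs (MOI 1 PFU/cell) 72 h post infection at 37C; compounds added after 16 h cell attachment; activity normalized between buffer-only basal and Salinomycin (10uM) inhibitor controls.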
# Vaccinia Venus: vaccinia inhibition (Venus reporter). Vaccinia virus Venus reporter expression, fluorescence. Potency, µM (series often up to 36.5 µM), inactives show at the highest dose activity change, negative = inhibition, most hits filed as inhibitors. 330,000 compounds, 0.46% hits. AID 720580; calls by dose curve; tested in A549 cells; note: potency is the fitted concentration of half-maximal effect; nearly all actives have a fitted effect of over 30% in size
# HCV inhibitor: HCV inhibition; Huh7.5.1 HCVcc-Cre infection, luciferase reporter, 44 h; 340,000 compounds, 3.4% hits; Potency, µM (series often up to 41.8 µM), inactives show at the top dose activity change, negative = inhibition, usual class: inhibitors; active = well fitted inhibition curve with a large enough effect; inconclusive = small, poorly fitted or top-dose-only effect, or another doubt; inactive = no such curve, though single readings can be large or run the other way; note: potency is the fitted concentration of half-maximal effect
#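 A cell-based infection assay in which seeded cells (1,000 per well) receive test compound after 4 h, are inoculated with HCVcc-Cre at approximately 0.5 moi, and are incubated 44 h before luminescence detection.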
# Starred values were filed as active, the others as inactive; i = inactive; ? = inconclusive; / = not tested or not shown; + = active, no number; ! = a repeat was not active; [ ] = another dose, or the depositor's remark. In the library only some 7.3% were active in any assay of this set; here they are far more common. % is set by controls: 0 for no effect and ±100 for the full control effect.
SMILES,Vaccinia mCherry,FMDV inh,HCMV inh,Vaccinia Venus,HCV inhibitor
COc1ccc(-c2nnc(NC(=O)c3ccc([N+](=O)[O-])o3)o2)c(OC)c1,?,-27%,-94*,?,?
CC(=O)c1ccc(S(=O)(=O)N2CCN(C(=O)C(=O)c3cccc(C(F)(F)F)c3)CC2)cc1,/,/,-16,/,/
CS(=O)(=O)N1CCC2(CCCN(C(=O)Nc3ccccc3)C2)CC1,/,22%,/,/,/
CC(C)(C)C(=O)OCOC(=O)[C@@H]1N2C(=O)[C@@H](N=CN3CCCCCC3)[C@H]2SC1(C)C,-3%,-13%,22,-21%,0.5µM*
CCCN(CCC)S(=O)(=O)c1ccc(C(=O)Nc2nc3c(s2)CCc2ccccc2-3)cc1,-16%,-25%,-72*,1%,23%
Cc1cc(N2CCN(c3ccc([N+](=O)[O-])c4cccnc34)CC2)c2ccccc2n1,-20%,?,/,-11%,-17%
O=C(CCCN1C(=O)c2cccc3cccc(c23)C1=O)N1CCN(c2ccc(F)cc2)CC1,-22%,22µM*,-37,-10%,11µM*
C=CCNC(=S)NNC(=O)c1ccc(OCCC)cc1,/,-25%,-19,-9%,-2%
COc1ccc(CCN2C(=O)/C(=C\c3ccco3)SC2=S)cc1OC,i,?,-96*,2%,-18%
C[C@@H]1CN(Cc2ccc3c(c2)CN(Cc2nc(-c4ccccc4)cs2)CCO3)C[C@H](C)O1,-22%,?,/,-25%,/
Cc1oc(-c2cccc(Cl)c2)nc1CN1CCC(C(=O)NC(C)c2ccccc2)CC1 (configuration not stated),?,35µM*,-12,?,/
O=C(Nc1ccc(Cl)cc1)N1CCN(c2ccc3nnc(-c4ccc(F)cc4)n3n2)CC1,?,-28%,-63*!,11µM*,?
CC1(C)CC(=O)C2=C(C1)NC(Nc1nc3ccccc3o1)=NC21CCCC1,/,5%,6,/,18%
O=C(Nc1ccc(N2CCCCC2)c(Cl)c1)c1ccc2c(c1)OCCO2,-17%,4%,-77*,?,10µM*
COc1cccc(NC(=O)C2=C(C)C(=O)OC23CCN(C(C)=O)CC3)c1,-4%,-3%,?,0%,/
CSc1ccc(Cn2c(C)c(C(=O)NCc3cccc(C)c3)sc2=O)cc1,-15%,-19%,-67*,-13%,/
C/C1=C\CCCCc2cc(O)ccc2OC(=O)CC1,/,/,-19,/,/
CN(C)c1ccc(/C=C/c2nc3ccccc3s2)c(Cl)c1,-15%,/,/,-5%,/
Cc1ccc(OCC(=O)N2CCC(C)CC2)c([N+](=O)[O-])n1,-10%,-8%,46,0%,6%
COc1ccc(C(=O)NC2CCc3ccccc32)cc1OC1CCN(C(C)C)CC1 (configuration not stated),-7%,0%,111,-16%,-2%
COc1ccc(C(C(=O)NC(C)(C)C)n2c(-c3ccc(=O)[nH]c3)nc3ccccc32)cc1 (configuration not stated),-13%,0%,-86*,-15%,/
CCOC(=O)N1CCC(NC(=O)c2ccc3c(c2)N=C(CC)c2ccccc2S3)CC1,-17%[7.34 µM],-30%,?,-9%[7.34 µM],10µM*
O=C(Nc1nc2ccccc2s1)C1CCN(S(=O)(=O)c2cc([N+](=O)[O-])ccc2Cl)CC1,/,35µM*,0,/,?
CC(C)C[C@H]1CN(CCCC[C@@H]2CNC(=O)C(=O)N2CC2CCCCC2)C(=O)C(=O)N1Cc1ccccc1,39%,41%,-21,2%,/
O=C(COC(=O)c1ccc([N+](=O)[O-])s1)Nc1ncc(C(F)(F)F)cc1Cl,-5%,-17%,18,9%,-7%
SMILES,Vaccinia mCherry,FMDV inh,HCMV inh,Vaccinia Venus,HCV inhibitor
CCOC(=O)CN1C(=O)CC(C[C@@H](O)C2C[C@@H](C)C[C@H](C)C2=O)CC1=O (some centres not stated),i,-15%,/,-8%[60.7 µM],/
CCN(CC(=O)Nc1c(F)cccc1F)C(=O)CNC(=O)c1cccc(C)c1,-3%,14%,3,-17%,-8%
Cc1nn(-c2ccccc2)c(Cl)c1C1C(C#N)=C(N)Oc2c1c(C)nn2-c1ccccc1 (configuration not stated),/,?,/,-20%,0%
O=C(CCCc1nc(-c2ccccc2Cl)no1)NC1CCCC1,/,?,-74*,/,4%
Cc1ccc(C(=O)Nc2nnc(S(=O)(=O)N(C)Cc3ccc(F)cc3)s2)cc1,-3%,29%,+,-1%,/
COc1ccc(OC)c(Nc2nc(N)nc(CCl)n2)c1,-8%[7.34 µM],?,-99*,0%[7.34 µM],4µM*
COc1ccc(NC(=O)c2ccc(C)o2)c([N+](=O)[O-])c1,-3%,36%,-12,-1%,6%
